Screening results from PubChem.
Most compounds without a hit are left out; they make up all but 8.9% or so of the library.
MCF10A rerep: inducers of DNA re-replication in MCF 10A breast cells; Potency, µM (series often up to 46.1 µM), for inactives: at the top dose activity, positive = re-replication, most hits filed as activators; MCF 10A DNA re-replication, Hoechst nuclear intensity, 48 h; hit rate 2.9% among 350,000; also: potency is read from the fitted curve at half-maximal effect; % of control where 0% means no effect; nearly all actives have a fitted effect of over 50% in size
KB-3-1 cytotox: kills parental KB-3-1 adenocarcinoma cells; KB-3-1 viability, CellTiter-Glo ATP luminescence, 72 h; Potency, µM (top dose mostly 46.1 µM), usual class: cytotoxic; hit rate 1.4% among 400,000; also: potency is read from the fitted curve at half-maximal effect; % is scaled to controls: 0 for no effect and ±100 for the full control effect; nearly all actives have a fitted effect of over 60% in size
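KB-3-1 cells, DMEM (no phenol red) + 10% FBS; compound by pin transfer, 72 h, 37 °C. Readout: CellTiter-Glo luminescence after 10 min. Data normalized, curve-fitted.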
SW480 rerep: inducers of DNA re-replication in SW480 colon cancer cells. SW480 DNA re-replication, Hoechst DNA content imaging, 48 h. Potency, µM (series often up to 46.1 µM), inactives show at the highest dose re-replication activation, actives largely listed as activators. hit rate 1.8% among 340,000; also: potency is read from the fitted curve at half-maximal effect; % of control where 0% means no effect; nearly all actives have a fitted effect of over 55% in size
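Image-based DNA-content assay: after two days of treatment, nuclei were labelled with the DNA dye Hoechst and imaged, and hits were compounds raising the count of nuclei showing high fluorescence intensity.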
DRD3 agonist: D3 dopamine receptor (human) agonism. hit rate 0.58% among 410,000. max activation, %. D3R DiscoveRx beta-arrestin cells, luminescence, 90 min. P35462. AID 652048; in the data active = max activation above about 30%; also: 0% is about no effect
Target sequence (P35462 whole entry, looked up): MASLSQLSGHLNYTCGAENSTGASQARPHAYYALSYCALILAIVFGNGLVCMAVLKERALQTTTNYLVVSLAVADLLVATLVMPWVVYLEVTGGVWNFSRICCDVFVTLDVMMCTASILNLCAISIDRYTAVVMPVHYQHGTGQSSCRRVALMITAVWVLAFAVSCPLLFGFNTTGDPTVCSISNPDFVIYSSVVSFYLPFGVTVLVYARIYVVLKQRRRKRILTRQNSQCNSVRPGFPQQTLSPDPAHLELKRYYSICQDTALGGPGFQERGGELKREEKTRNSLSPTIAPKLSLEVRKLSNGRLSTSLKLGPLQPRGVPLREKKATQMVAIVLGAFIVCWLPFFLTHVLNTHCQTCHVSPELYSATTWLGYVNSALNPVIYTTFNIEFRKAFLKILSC
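Agonist mode: compounds and dopamine controls were applied to plated cells for 90 min at 37 degrees C after an overnight attachment at 1500 cells/well. Luminescent read-out followed 30 - 60 minutes at room temperature with DiscoveRx detection reagent.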
D3 antag: D3 dopamine receptor (human) antagonism. max response, negative = inhibition, %. D3R cells, DiscoveRx beta-arrestin luminescence, antagonist mode; stronger effect = lower value. hit rate 2.5% among 360,000; in the data active = max response below about -50%; inconclusive = no clear call, values can overlap the other calls; also: % is scaled to controls: 0 for no effect and ±100 for the full control effect
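Cells expressing the human receptor were seeded at 1500 cells/well, incubated overnight at 37 degrees C in 5% CO2, then exposed to library compounds with dopamine controls for 90 minutes at 37 degrees C before luminescent detection.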
KB-V1 MDR tox: KB-V1 MDR subline cytotoxicity | KB-V1 MDR cells viability, CellTiter-Glo, 72 h | Potency, µM (series often up to 46.1 µM), usual class: cytotoxic | hit rate 3.4% among 400,000 | AID 1347076; also: potency is read from the fitted curve at half-maximal effect; % is scaled to controls: 0 for no effect and ±100 for the full control effect; nearly all actives have a fitted effect of over 60% in size
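Cytotoxicity toward P-gp-expressing KB-V1 cells was determined as loss of CellTiter-Glo luminescence after 72 h at 37 degrees C. Compounds were tested in quantitative HTS format across a concentration range, with curves fitted to normalized data.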
Starred values were filed as active, the others as inactive. Unless noted, calls follow the shape of the dose curve; as a rule, active = well fitted curve in the direction sought with a large enough effect; inconclusive = small, poorly fitted or top-dose-only effect, or another doubt; inactive = no such curve, though single readings can be large; an effect the other way counts as inactive or inconclusive.

Cc1ccc(CNC(=O)C(=O)NCC(c2ccco2)S(=O)(=O)c2ccc(C)cc2)cc1 (stereo not drawn) was read as DRD3 agonist -19.
COC(=O)c1ccc2c(=O)n(CCN3CCOCC3)c(SCC(=O)C(C)(C)C)nc2c1 was read as MCF10A rerep 0%, KB-3-1 cytotox inactive, SW480 rerep 1%, DRD3 agonist -4, D3 antag 18 and KB-V1 MDR tox 10µM*.
Screening CC(=O)c1cccc(NC(=O)NN2CCN(C)CC2)c1 returned MCF10A rerep 0%, KB-3-1 cytotox inactive, SW480 rerep 5.8µM*, DRD3 agonist 1, D3 antag 5 and KB-V1 MDR tox inactive.
For O=C1C2CCCCN2C(=O)N1CCCCN1CCN(c2cccc(Br)c2)CC1 (stereo not drawn) the results were MCF10A rerep 8%, KB-3-1 cytotox inactive, SW480 rerep -1%, DRD3 agonist -4, D3 antag -80* and KB-V1 MDR tox inactive.
For CCN1CCc2nc3sc(C(=O)Nc4cccc(Cl)c4C)c(N)c3cc2C1 the results were KB-3-1 cytotox 16µM*, DRD3 agonist 6 and KB-V1 MDR tox 6.5µM*.
For COc1ccc(Cl)cc1S(=O)(=O)NCc1ccc2c(c1)CCN2C(=O)c1cccc(C)c1 the results were DRD3 agonist -4.
Screening O=S(=O)(c1ccc(F)cc1)N1CCC(n2c(C(F)(F)F)nc3cccnc32)CC1 returned KB-3-1 cytotox inactive, DRD3 agonist 3 and KB-V1 MDR tox inactive.
`O=C1C(=Cc2cccn2-c2ccccc2)C(=O)c2ccccc21` gave MCF10A rerep 9%, KB-3-1 cytotox inactive, SW480 rerep 18µM*, DRD3 agonist 2, D3 antag 5 and KB-V1 MDR tox inactive.
`COCCNC(=O)C1(C)CCCN(C(=O)c2cc(C)oc2C)C1` (stereo not drawn) gave KB-3-1 cytotox inactive, DRD3 agonist 6, D3 antag 11 and KB-V1 MDR tox inactive.
For COc1ccc(Cn2c(N)c(S(=O)(=O)c3cccs3)c3nc4ccccc4nc32)cc1 the results were MCF10A rerep inconclusive, KB-3-1 cytotox inactive, SW480 rerep inconclusive, DRD3 agonist 4, D3 antag -14 and KB-V1 MDR tox inactive.
Screening CCOc1ccc(NC(=O)Cn2c(=O)n(-c3cccc(OC)c3)c(=O)c3c4c(sc32)CCCC4)cc1 returned KB-3-1 cytotox inactive, DRD3 agonist 1 and KB-V1 MDR tox inactive.
For O=C(CN1CCN(c2ccccc2O)CC1)NC(c1ccccc1)c1ccccc1 the results were MCF10A rerep -9%, KB-3-1 cytotox inactive, SW480 rerep -9%, DRD3 agonist -19, D3 antag -56* and KB-V1 MDR tox 4.1µM*.
For CNC(=O)NC(=S)NC(=O)c1ccc(OC)cc1 the results were MCF10A rerep -1%, KB-3-1 cytotox inactive, SW480 rerep -13%, DRD3 agonist -7, D3 antag -72* and KB-V1 MDR tox inactive.
Screening CC1Cc2ccccc2N1C(=O)CN1CCN(Cc2ccccc2)CC1 (stereo not drawn) returned MCF10A rerep 9%, KB-3-1 cytotox inactive, SW480 rerep 6%, DRD3 agonist -11, D3 antag -78* and KB-V1 MDR tox inactive.
Screening CC1=CC2=NC(=O)/C(=C\c3cc(C)n(-c4ccc(F)cc4)c3C)C(=N)N2O1 returned MCF10A rerep inconclusive, KB-3-1 cytotox inactive, SW480 rerep inconclusive, DRD3 agonist -3, D3 antag 0 and KB-V1 MDR tox inactive.
`O=C(/C=C/c1cn(CC(O)CN2CCCCC2)c2ccccc12)c1cccs1` (stereo not drawn) gave MCF10A rerep 23µM*, KB-3-1 cytotox inconclusive, SW480 rerep 21µM*, DRD3 agonist -12, D3 antag -27 and KB-V1 MDR tox 23µM*.
